Assay [1] relates to Proto-oncogene tyrosine-protein kinase receptor Ret (Homo sapiens), P07949 [Y791F]. Conditions: at 1 µM.
Assay [2] addresses Macrophage-stimulating protein receptor (Homo sapiens) (UniProt Q04912). Conditions: at 0.1 µM.
Assay [3] has the same target. Conditions: at 1 µM.
The target in assay [4] is Proto-oncogene tyrosine-protein kinase ROS (Homo sapiens) (UniProt P08922). Conditions: at 0.1 µM.
The target is the same in assay [5]. Conditions: at 1 µM.
Assay [6] addresses Proto-oncogene tyrosine-protein kinase Src (Homo sapiens) (UniProt P12931). Conditions: at 0.1 µM.
The target is the same in assay [7]. The conditions noted are these: at 1 µM.
In assay [8] the target is Tyrosine-protein kinase Srms (Homo sapiens) (UniProt Q9H3Y6). The conditions noted are these: at 0.1 µM.
Sequence of Tyrosine-protein kinase Srms (Homo sapiens) (Q9H3Y6 whole entry): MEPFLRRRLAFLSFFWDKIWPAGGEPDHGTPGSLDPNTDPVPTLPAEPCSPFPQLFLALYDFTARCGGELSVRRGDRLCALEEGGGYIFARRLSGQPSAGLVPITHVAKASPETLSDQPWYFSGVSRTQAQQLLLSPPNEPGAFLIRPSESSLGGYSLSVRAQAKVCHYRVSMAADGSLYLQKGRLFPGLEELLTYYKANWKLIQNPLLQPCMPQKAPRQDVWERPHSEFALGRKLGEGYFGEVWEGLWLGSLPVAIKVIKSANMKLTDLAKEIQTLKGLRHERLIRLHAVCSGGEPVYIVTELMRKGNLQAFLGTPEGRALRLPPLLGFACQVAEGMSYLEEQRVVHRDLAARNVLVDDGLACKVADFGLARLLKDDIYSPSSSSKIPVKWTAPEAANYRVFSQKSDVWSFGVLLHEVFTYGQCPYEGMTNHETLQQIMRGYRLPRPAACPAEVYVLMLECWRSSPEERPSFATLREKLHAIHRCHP
Assay [9] has the same target. Conditions: at 1 µM.
Assay [10] deals with Tyrosine-protein kinase SYK (Homo sapiens) (UniProt P43405). Conditions: at 0.1 µM.
For assay [11] the target is unchanged. Conditions: at 1 µM.
In assay [12] the target is T1, Tyrosine-protein kinase Tec (Homo sapiens) (UniProt P42680).
T1 sequence (whole entry): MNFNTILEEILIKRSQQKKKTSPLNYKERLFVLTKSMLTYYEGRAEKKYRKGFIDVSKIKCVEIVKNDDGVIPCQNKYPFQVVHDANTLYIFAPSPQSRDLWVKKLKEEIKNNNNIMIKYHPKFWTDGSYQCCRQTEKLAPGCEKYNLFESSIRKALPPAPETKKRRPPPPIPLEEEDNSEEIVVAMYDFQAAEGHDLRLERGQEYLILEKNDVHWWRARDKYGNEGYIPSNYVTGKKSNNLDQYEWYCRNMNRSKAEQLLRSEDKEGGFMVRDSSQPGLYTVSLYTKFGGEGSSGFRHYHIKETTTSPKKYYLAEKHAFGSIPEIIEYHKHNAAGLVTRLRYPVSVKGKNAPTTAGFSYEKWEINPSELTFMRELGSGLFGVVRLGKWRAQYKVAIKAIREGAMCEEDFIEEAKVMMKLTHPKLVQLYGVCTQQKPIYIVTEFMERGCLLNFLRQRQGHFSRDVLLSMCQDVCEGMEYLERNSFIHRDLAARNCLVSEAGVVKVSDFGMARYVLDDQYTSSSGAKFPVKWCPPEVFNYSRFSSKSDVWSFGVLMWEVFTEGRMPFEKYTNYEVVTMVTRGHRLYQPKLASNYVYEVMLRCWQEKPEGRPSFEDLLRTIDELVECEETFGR
Conditions: at 0.1 µM.

In assay [13] the target is T1, Tyrosine-protein kinase Tec (Homo sapiens). The conditions noted are these: at 1 µM.
The target in assay [14] is Angiopoietin-1 receptor (Homo sapiens) (UniProt Q02763). Conditions: at 0.1 µM.
The target is the same in assay [15]. Conditions: at 1 µM.
The target of assay [16] is T2, Non-receptor tyrosine-protein kinase TNK1 (Homo sapiens) (UniProt Q13470).
T2 sequence (whole entry): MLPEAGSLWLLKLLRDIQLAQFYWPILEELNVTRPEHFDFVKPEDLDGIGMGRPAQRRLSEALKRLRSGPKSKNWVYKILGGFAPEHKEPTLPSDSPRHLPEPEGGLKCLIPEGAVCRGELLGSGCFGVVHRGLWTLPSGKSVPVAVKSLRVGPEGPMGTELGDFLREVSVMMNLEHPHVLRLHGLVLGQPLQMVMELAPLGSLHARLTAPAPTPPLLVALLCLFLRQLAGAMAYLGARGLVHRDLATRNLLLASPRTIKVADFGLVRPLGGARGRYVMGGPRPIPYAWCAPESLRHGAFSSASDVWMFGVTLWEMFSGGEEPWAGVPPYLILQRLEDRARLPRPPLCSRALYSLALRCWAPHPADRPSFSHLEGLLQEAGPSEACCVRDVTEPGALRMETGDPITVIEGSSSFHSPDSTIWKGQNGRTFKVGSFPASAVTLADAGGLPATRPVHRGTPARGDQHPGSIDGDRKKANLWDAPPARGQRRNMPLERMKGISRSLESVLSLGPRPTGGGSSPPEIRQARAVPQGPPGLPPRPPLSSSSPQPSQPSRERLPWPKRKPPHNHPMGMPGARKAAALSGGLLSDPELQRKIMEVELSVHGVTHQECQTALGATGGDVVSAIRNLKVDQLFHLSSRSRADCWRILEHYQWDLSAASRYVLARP
Conditions: at 0.1 µM.

Assay [17] deals with T2, Non-receptor tyrosine-protein kinase TNK1 (Homo sapiens). The conditions noted are these: at 1 µM.
Assay [18] deals with Activated CDC42 kinase 1 (Homo sapiens) (UniProt Q07912). Conditions: at 0.1 µM.
Assay [19] has the same target. The conditions noted are these: at 1 µM.
In assay [20] the target is High affinity nerve growth factor receptor (Homo sapiens) (UniProt P04629). Conditions: at 0.1 µM.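 Also: each value is a mean of replicate percent inhibition readings against TRKA kinase.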
Sequence of High affinity nerve growth factor receptor (Homo sapiens) (P04629 33-796 limits assumed): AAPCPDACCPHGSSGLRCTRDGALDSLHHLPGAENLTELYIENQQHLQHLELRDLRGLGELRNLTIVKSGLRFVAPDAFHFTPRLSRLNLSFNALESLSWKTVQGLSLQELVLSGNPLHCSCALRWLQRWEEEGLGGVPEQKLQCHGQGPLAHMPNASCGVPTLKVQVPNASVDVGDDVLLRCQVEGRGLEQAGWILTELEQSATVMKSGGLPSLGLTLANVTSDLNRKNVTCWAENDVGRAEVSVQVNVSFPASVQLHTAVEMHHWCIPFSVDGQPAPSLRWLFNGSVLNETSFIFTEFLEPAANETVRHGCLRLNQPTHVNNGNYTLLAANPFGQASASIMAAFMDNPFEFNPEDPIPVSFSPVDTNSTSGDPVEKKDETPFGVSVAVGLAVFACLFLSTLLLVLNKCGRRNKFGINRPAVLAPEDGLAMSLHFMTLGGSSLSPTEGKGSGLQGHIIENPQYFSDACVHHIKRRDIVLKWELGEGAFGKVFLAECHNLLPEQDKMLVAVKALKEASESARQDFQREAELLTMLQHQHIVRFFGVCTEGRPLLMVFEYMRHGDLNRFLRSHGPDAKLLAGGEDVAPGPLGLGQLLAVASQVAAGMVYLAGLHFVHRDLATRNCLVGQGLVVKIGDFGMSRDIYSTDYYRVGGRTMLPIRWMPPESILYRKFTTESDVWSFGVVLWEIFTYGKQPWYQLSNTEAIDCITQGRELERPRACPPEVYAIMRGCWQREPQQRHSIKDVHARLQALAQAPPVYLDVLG

Sequence of Macrophage-stimulating protein receptor (Homo sapiens) (Q04912 25-304 limits assumed): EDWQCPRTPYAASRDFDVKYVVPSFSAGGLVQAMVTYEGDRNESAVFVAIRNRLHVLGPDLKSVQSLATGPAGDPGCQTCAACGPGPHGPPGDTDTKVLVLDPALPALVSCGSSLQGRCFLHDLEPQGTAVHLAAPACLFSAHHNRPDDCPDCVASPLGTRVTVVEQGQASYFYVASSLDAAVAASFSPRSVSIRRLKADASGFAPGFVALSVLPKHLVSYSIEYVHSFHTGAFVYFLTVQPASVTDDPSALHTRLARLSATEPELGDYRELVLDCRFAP
Sequence of Macrophage-stimulating protein receptor (Homo sapiens) (Q04912 310-1400 limits assumed): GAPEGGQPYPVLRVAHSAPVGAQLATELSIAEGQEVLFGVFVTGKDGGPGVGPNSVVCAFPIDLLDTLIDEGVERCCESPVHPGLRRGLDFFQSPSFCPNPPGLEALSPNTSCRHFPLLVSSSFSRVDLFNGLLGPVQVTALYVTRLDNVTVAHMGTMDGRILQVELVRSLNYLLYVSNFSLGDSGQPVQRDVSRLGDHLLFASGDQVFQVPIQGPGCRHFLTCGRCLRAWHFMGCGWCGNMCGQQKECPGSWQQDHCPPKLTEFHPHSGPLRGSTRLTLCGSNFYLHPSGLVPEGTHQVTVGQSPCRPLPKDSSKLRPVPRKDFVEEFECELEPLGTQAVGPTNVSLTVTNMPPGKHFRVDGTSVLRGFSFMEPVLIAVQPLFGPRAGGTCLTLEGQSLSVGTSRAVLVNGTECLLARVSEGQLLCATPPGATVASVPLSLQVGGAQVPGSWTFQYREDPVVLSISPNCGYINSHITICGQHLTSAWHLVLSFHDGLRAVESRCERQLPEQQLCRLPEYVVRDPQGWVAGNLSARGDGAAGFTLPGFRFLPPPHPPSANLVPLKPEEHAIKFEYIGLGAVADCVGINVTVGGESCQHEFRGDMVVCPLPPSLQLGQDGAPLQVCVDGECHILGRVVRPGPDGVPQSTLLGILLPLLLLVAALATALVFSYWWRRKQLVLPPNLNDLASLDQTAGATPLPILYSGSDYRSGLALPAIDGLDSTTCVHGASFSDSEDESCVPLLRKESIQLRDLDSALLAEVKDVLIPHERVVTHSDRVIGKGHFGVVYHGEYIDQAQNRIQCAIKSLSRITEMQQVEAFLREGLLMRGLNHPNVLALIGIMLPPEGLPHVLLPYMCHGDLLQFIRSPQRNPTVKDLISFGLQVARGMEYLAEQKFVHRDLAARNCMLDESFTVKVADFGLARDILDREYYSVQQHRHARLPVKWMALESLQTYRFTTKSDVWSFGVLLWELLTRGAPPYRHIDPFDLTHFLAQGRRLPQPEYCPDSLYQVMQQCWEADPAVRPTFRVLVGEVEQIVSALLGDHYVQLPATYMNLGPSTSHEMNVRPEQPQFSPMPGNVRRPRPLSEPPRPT
Sequence of Proto-oncogene tyrosine-protein kinase Src (Homo sapiens) (P12931 2-536 limits assumed): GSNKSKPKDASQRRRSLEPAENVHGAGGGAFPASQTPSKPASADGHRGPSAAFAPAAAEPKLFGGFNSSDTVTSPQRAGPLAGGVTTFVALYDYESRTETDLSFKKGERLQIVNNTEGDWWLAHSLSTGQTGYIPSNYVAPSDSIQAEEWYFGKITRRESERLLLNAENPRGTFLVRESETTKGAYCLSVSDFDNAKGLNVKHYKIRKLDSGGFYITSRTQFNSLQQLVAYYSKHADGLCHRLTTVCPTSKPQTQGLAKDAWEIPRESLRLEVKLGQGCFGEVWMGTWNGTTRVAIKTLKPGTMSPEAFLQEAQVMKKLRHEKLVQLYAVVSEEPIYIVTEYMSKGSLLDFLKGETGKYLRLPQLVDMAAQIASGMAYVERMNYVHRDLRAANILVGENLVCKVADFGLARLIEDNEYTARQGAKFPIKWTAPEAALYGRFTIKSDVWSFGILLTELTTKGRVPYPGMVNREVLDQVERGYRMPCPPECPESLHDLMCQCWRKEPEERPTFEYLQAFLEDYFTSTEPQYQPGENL
Sequence of Proto-oncogene tyrosine-protein kinase receptor Ret (Homo sapiens), P07949 [Y791F] (P07949 whole entry Y791F): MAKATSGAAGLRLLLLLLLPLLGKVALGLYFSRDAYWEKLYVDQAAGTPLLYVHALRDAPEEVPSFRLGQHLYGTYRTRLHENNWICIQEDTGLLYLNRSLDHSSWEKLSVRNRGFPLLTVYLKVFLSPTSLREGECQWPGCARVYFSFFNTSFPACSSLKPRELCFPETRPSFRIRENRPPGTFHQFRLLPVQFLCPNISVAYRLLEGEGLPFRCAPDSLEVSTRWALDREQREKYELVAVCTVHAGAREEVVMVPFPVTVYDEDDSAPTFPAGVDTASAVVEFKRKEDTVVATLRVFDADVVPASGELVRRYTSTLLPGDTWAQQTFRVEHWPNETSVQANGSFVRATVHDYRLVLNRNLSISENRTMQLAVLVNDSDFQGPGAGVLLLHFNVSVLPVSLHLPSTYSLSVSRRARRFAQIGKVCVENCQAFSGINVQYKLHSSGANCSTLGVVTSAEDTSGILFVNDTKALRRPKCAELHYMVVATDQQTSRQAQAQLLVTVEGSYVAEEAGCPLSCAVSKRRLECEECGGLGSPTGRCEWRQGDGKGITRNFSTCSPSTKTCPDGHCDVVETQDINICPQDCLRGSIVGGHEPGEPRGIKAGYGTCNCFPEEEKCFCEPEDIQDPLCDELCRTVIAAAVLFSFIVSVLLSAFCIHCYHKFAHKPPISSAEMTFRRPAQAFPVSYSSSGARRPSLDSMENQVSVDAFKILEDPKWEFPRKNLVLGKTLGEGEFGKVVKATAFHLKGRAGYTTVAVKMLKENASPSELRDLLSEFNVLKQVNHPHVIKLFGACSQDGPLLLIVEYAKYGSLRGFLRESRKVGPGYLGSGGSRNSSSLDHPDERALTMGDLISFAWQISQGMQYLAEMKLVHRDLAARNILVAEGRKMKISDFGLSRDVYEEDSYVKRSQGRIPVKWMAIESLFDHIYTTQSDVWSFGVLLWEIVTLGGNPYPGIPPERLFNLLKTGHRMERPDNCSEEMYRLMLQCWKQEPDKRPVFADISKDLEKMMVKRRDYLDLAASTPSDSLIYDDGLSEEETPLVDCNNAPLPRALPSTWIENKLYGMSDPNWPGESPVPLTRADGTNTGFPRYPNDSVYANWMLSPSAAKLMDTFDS

Broadly, the inhibition is the drop in the measured response relative to a control, in per cent. Regarding `COC(=O)Nc1nc2ccc(Oc3ccc(NC(=O)Nc4cc(C(F)(F)F)ccc4F)cc3)cc2s1`, the inhibition in assay [1] came out at 83.2%; in assay [2], 1.92%; in assay [3], 1.28%; in assay [4] it was 1.61%; in assay [5], 7.35%; in assay [6], 0.46%. Also, the inhibition in assay [7] is 26.9%; in assay [8] it was 0.28%; in [9], -0.86%; in assay [10], 0.09%; in assay [11], 0.26%; in assay [12], 1.25%. Also, the inhibition in [13] is -0.83%; in [14] it was 50.8%; in assay [15] it was 78%; in [16], 11.5%; in assay [17], 27.2%; in assay [18], 0.46%. Moreover, the results for the inhibition in assay [19] and in [20] were 1.35% and 24.2%, respectively.
As to `NS(=O)(=O)c1ccc(N/N=C2\C(=O)Nc3ccc(C(=O)NCc4ccncc4)cc32)cc1`, the inhibition in [1] is 51.9%; in [2], 1.31%; in assay [3] it was 7.54%; in assay [4], 3.91%; in assay [5] it was 4.83%; in assay [6], 2.77%. In addition, the inhibition in assay [7] was 29.2%; in assay [8] it was 0.62%; in [9], 1.01%; in assay [10], -2.4%; in [11], -2.54%; in [12], 3.82%. The inhibition was 7.13% in assay [13]; -0.94% in assay [14]; 1.16% in [15]; 3.58% in assay [16]; 17.5% in assay [17]; 0.57% in assay [18]. Moreover, the results for the inhibition in [19] and in [20] were 2.58% and 4.11%, respectively.
In the case of `COc1cc(N2CCN(C(C)C)CC2)ccc1Nc1nc(Nc2cccc(F)c2C(=O)O)c2cc[nH]c2n1`, the inhibition was 11.6% in assay [1]; 0.36% in assay [2]; 2.96% in assay [3]; 13.8% in assay [4]; 54.7% in assay [5]; -3.89% in [6]. The inhibition in assay [7] was 8.5%; in assay [8] it was -1.76%; in [9] it was 5.01%; in assay [10] it was -4.66%; in assay [11] it was -7.57%; in [12], 4.02%. In addition, the inhibition in assay [13] was found to be 5.87%; in [14], 2.04%; in [15] it was 5.53%; in [16], 8.72%; in assay [17], 53.4%; in [18], 1.91%. In addition, the results for the inhibition in [19] and in assay [20] were 5.95% and 4.69%, respectively.
For `Cc1cc(O)cc(C)c1/C=C/c1cncc(C(N)=O)c1`, the inhibition in [1] was 8.63%; in [2], 1.41%; in assay [3] it was 4.46%; in [4] it was 4.48%; in assay [5] it was 6.31%; in assay [6], 5.55%. In addition, the inhibition in [7] is 54.2%; in [8], 5.08%; in [9], 31.6%; in assay [10], -0.5%; in assay [11] it was 0.5%; in assay [12], 5.81%. Further, the inhibition in assay [13] is 32.2%; in [14], 2.45%; in [15], 5.29%; in [16], 4.23%; in assay [17] it was 14.4%; in [18] it was 1.58%. The results for the inhibition in assay [19] and in assay [20] were 6.06% and 4.13%, respectively.
Turning to `CCS(=O)(=O)c1ccc(OC)c(Nc2ncc(-c3cccc(C(C)=O)c3)o2)c1`, the inhibition in assay [1] is 39.2%; in assay [2] it was -2.76%; in assay [3], 3.79%; in assay [4], 3.34%; in [5], 16.5%; in assay [6], 16.3%. For the same compound, the inhibition in [7] is 70.7%; in [8], 0.94%; in [9], 17.7%; in assay [10], -5.14%; in [11] it was -2.16%; in assay [12], 6.22%. The inhibition in assay [13] was 26.6%; in [14], 2.09%; in assay [15], 9.26%; in assay [16], 15.3%; in [17], 66.9%; in [18] it was 1.65%. The inhibition in [19] was found to be 6.5%; in [20], 4.29%.
For `CN(C)CCNC(=O)Nc1ccc(N(C)c2ccnc(Nc3ccc(CS(C)(=O)=O)cc3)n2)cc1`, the inhibition in assay [1] worked out at 23.3%; in assay [2] it was 3.87%; in [3] it was 7.76%; in [4], 15.3%; in assay [5], 78%; in assay [6] it was 4.55%. Also, the inhibition in assay [7] was 14.4%; in assay [8], -2.02%; in [9], -0.56%; in [10] it was -4.06%; in assay [11], -4.22%; in assay [12], 5.73%. Also, the inhibition in assay [13] is 14.7%; in assay [14] it was 2.91%; in assay [15], 12.6%; in assay [16], 12.7%; in assay [17], 47.1%; in [18] it was 1.49%. Besides, the results for the inhibition in assay [19] and in assay [20] were 4.15% and 1.76%, respectively.
Turning to `COc1ccc(Nc2ncc(-c3ccccc3)o2)cc1OC`, the inhibition in [1] was 27.2%; in assay [2], -0.4%; in assay [3], 5.46%; in [4] it was 7.2%; in assay [5] it was 24.5%; in assay [6] it was 12.2%. The inhibition in assay [7] came to 54%; in assay [8] it was 0.67%; in assay [9], 2.69%; in [10] it was 4.52%; in assay [11] it was 0.42%; in assay [12], 2.91%. Besides, the inhibition in assay [13] was 9.41%; in assay [14] it was 2.1%; in [15], 8.87%; in assay [16], 5.16%; in assay [17] it was 26.8%; in [18], -0.28%. Moreover, the results for the inhibition in [19] and in assay [20] were 2.05% and -1.61%, respectively.

Values taken from ChEMBL document CHEMBL1961873, “Compounds: GSK PKIS; Assays: Nanosyn kinase panel” (2012).
